Data as given in PubChem BioAssay (NCI).
This is part of a sample that, as a whole, favours compounds with a hit. Of some 83,000 tested, about 20% had one in any assay.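 Results are percent growth after 48 hours of single-concentration exposure. 100 means growth as in untreated cells, lower positive values show inhibition; negative values down to -100 show cell death.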 A number with no mark means an inactive call. The source made the active and inactive calls. How the source made its calls: active means growth percent below 10; inactive means the rest.

Experiments:
Assay in all cases: NCI-60 one-dose screen, 48 h (100 = growth as untreated, 0 = no growth, -100 = all killed)
Settings in all cases: 10 µM unless noted
[1] = test system: T-47D breast
[2] = test system: BT-549 breast
[3] = test system: MDA-MB-435 melanoma
[4] = test system: SW-620 colon
[5] = test system: MCF7 breast
[6] = test system: HCT-116 colon
[7] = test system: HCC-2998 colon
[8] = test system: KM12 colon

| SMILES | growth [1] | growth [2] | growth [3] | growth [4] | growth [5] | growth [6] | growth [7] [%] | growth [8] |
| --- | --- | --- | --- | --- | --- | --- | --- | --- |
| Cc1cc(C)c(S(=O)(=O)Oc2ccccc2[N+](=O)[O-])c(C)c1 | 38.8% | 40.6% | -2.54% (active) | 8.04% (active) | 13.3% | 19.7% | 32.1 | 23% |
| NS(=O)(=O)c1ccc(CCN2C(=O)C=CC2=O)cc1 | 99.5% | 111% | 108% | 106% | 94.4% | 99.7% | 95.2 | 104% |
| C=C1C(=O)O[C@H]2[C@H]1CC/C(COC(=O)NCCc1c[nH]c3ccc(OC)cc13)=C\CC[C@@]1(C)O[C@@H]21 | -35.3% (active) | -22.1% (active) | 14.7% | -56.2% (active) | 26.9% | -82.5% (active) | 75.1 | 63.1% |
| O=C1c2cccc3c(-c4ccc5c(c4)ncn5C4CCCCC4)ccc(c23)C(=O)N1c1nc2ccccc2s1 | 72.6% | 95.8% | 100% | 108% | 69% | 84.4% | 93 | 83.8% |
| C#CCNC(=O)[C@]1(C)CC[C@]2(C)CC[C@@H]3C(=CC[C@H]4[C@@]3(C)CC[C@H]3C(C)(C)C(=O)CC[C@]43C)[C@@H]2C1 | 77.1% | 101% | 97.3% | 105% | 83.3% | 81% | 101 | 92.3% |
| COc1ccc(OC)c(-c2cc(-c3ccc(Cl)cc3)c3c(N)c(C(=O)c4ccc(Cl)cc4)sc3n2)c1 | 87.2% | 84.1% | 107% | 112% | 86.2% | 95.7% | 100 | 100% |
| COc1ccc(/C=C/c2nc(Nc3ccc(S(=O)(=O)Nc4nc(C)cc(C)n4)cc3)c3ccccc3n2)cc1 | 49.1% | 87.9% | 60.6% | 61.1% | 42.2% | 66.4% | 74.9 | 47.5% |
| Cc1c(C)c([N+](=O)[O-])c(C)c([N+](=O)[O-])c1C | 113% | 95.8% | 115% | 109% | 97.3% | 105% | 112 | 108% |
| C=CCn1c(-c2ccc(-c3nc4ccc(C)cc4[nH]3)cc2)n[nH]c1=S | 97.5% | 100% | 98.1% | 112% | 82.8% | 106% | 108 | 105% |
| CC(=O)Oc1ccc(/C=N/NC(N)=S)nc1 | 52% | 32.7% | 87% | 60.9% | 18.4% | 70.1% | 55 | 76.5% |
| Cn1c(N2NC(=O)C(N=Nc3ccc(S(N)(=O)=O)cc3)C2=O)nc(-c2ccco2)c(C#N)c1=O (stereo not drawn) | 72.2% | 109% | 119% | 51.9% | 68% | 76.4% | 51.1 | 85.5% |
| Cc1cc(C(=O)/C=C/c2ccc[nH]2)ccc1-n1ccc(C(F)(F)F)n1 | 85% | -35% (active) | 97.4% | 96.6% | 82.7% | 88.5% | 108 | -14% (active) |
| COc1ccc(/C=C/C(=O)Nc2cc(/C=C\c3cc(OC)c(OC)c(OC)c3)cc(OC)c2OC)cc1OC | 6.43% (active) | 8.93% (active) | -35% (active) | 35.2% | 16.8% | 19.2% | 55.6 | 17.1% |
| Cc1nc2sccn2c1-c1cn2ccsc2n1 | -4.14% (active) | 80.2% | 95.9% | 96.9% | -39.1% (active) | 88.3% | 50.2 | 64.1% |
| C/C(=N\NC(=O)CSc1nc2ccccc2c(=O)n1Cc1ccc(S(N)(=O)=O)cc1)c1ccc(F)cc1 | 96.7% | 112% | 104% | 104% | 96.1% | 102% | 112 | 105% |
| CC(=O)N1N=C(c2ccc(-n3ccc(C(F)(F)F)n3)c(F)c2)CC1c1ccc[nH]1 (stereo not drawn) | 91.9% | 111% | 99.8% | 107% | 92.8% | 103% | 111 | 101% |

| SMILES | growth [1] | growth [2] | growth [3] | growth [4] | growth [5] | growth [6] | growth [7] [%] | growth [8] |
| --- | --- | --- | --- | --- | --- | --- | --- | --- |
| O=C(Nc1ccc(Cl)cc1)c1cc(NCc2cc(O)ccc2O)ccc1O | 42.6% | 35.8% | 103% | 89.9% | 65.6% | 91.3% | 102 | 76.8% |
| OCc1cnc2ccccc2c1NC1CCCCCC1 | 65% | 105% | 91.4% | 98% | 73.5% | 77.9% | 111 | 96.4% |
| COc1ccc(/C=C/c2nc(Nc3ccc(Cl)cc3)c3ccccc3n2)cc1 | 49.9% | 93.4% | 55.3% | 48.7% | 44% | 36.1% | 63.9 | 48% |
| ClC1=C(Br)C(Br)(Br)C(=C(Br)Br)C1(Br)Br | 73.6% | 113% | 107% | 54% | 76.8% | 79.9% | 115 | 101% |
| COC1=CC(=O)c2ccccc2C1=O | 59% | 85% | -48.2% (active) | 108% | 56.9% | 29.9% | 107 | 94.8% |
| O=C(Cn1c[n+](CC(=O)c2ccc([N+](=O)[O-])cc2)c2ccccc21)Nc1cccc2cccnc12 | 33.9% | 35.9% | 60% | 54.8% | 31.4% | 37.2% | 50.4 | 78.4% |
| CCOC(=O)CSc1nc2ccccc2c(=O)n1Cc1ccc(S(N)(=O)=O)cc1 | 102% | 105% | 102% | 98.6% | 96.7% | 102% | 109 | 104% |
| N#C/C(=C\c1ccc(C(F)(F)F)cc1)c1cc2ccccc2[nH]1 | 89.8% | 94.1% | 97.1% | 100% | 77.4% | 94.9% | 116 | 97.7% |
| Cc1c(C(=O)NCCC(=O)NO)sc2ncnc(Nc3ccc(NC(=O)Nc4cccc(C(F)(F)F)c4)cc3)c12 | 101% | 137% | 103% | 104% | 89.2% | 108% | 112 | 100% |
| Cn1ccnc1C(=O)/C=C/c1ccc(CC(=O)Nc2ccc(F)cc2)cc1 | 28.8% | 23.6% | 19.7% | 10.1% | 28% | 4.94% (active) | 85.4 | 6.52% (active) |
| COc1cccc(-c2nc3occn3c2-c2ccnc(NCCNS(=O)(=O)c3cccc4ccccc34)n2)c1 | 87.3% | 105% | 102% | 113% | 95.5% | 99.9% | 132 | 93.8% |
| CCN(CC)CCOc1ccc(NC(=O)C(C(C)C)N2C(=O)/C(=C/c3ccc(Br)cc3)SC2=S)cc1 (stereo not drawn) | 93.1% | 110% | 97% | 41.9% | 19.3% | -24.8% (active) | 73 | 99.4% |
| C=C1C(=O)O[C@H]2[C@H]1CC/C(C(=O)NCCCCCNC(=O)/C1=C/CC[C@@]3(C)O[C@H]3[C@H]3OC(=O)C(=C)[C@@H]3CC1)=C\CC[C@@]1(C)O[C@@H]21 | 94.2% | 98.2% | 105% | 101% | 88.2% | 87% | 105 | 103% |
| COc1ccc(C(C)=O)c(OC)c1 | 108% | 106% | 119% | 106% | 92% | 103% | 105 | 110% |
| COc1cc2nc(-c3ccc(Cl)cc3)cc(OCCCN3CCOCC3)c2cc1OC | 28.2% | 44.9% | 10.2% | 65% | 50.2% | 21.1% | 66.8 | 29.7% |
